Pf_Dd2_growth: P. falciparum Dd2 growth inhibitors, primary screen, SYBR Green fluorescence, single dose replicates | 72 h; active compounds read low | activity change, % at 10 µM | hit rate 2.3% among 94,000; in the data active = activity change below about -80%
Tcruzi_prolif: T. cruzi intracellular proliferation inhibitors, primary screen, cell-based, beta-gal Tulahuen parasites, NIH3T3 host, luminescence; T. cruzi beta-gal in NIH3T3, GalScreen luminescence, 90 h; inhibition, % at 8.34 µM; hit rate 5.9% among 77,000;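 active = mean inhibition above about 93%, with at least 55% of replicates each passing it, limit read from the data, passing the limit was not always enough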
C_diff_HTS: C. difficile growth inhibitors, primary screen, HTS. Clostridium difficile clinical isolate growth, OD600, 24 h; active compounds read low. growth activity, negative = inhibition, % at 16 µg/mL (by protocol). hit rate 0.25% among 86,000;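 active = mean growth activity at or below -80% and every replicate also at or below -80%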;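 also: 0% = DMSO wells and -100% = levofloxacin 16 µg/mL wells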
* = called active by the depositor; · = no result shown. A selection: hits, their analogues and other compounds. The true share with any hit is near 6.8%.

SMILES Pf_Dd2_growth Tcruzi_prolif C_diff_HTS
C[C@H]1CN([C@@H](C)CO)C(=O)CCCn2cc(nn2)CO[C@H]1CN(C)Cc1ccc(O)cc1 19.8 17.7 ·
C[C@@H]1CCCCO[C@@H](CN(C)C(=O)Nc2ccc3c(c2)OCO3)[C@@H](C)CN([C@@H](C)CO)C(=O)c2cc(NC(=O)Nc3cccc4ccccc34)ccc2O1 -91.2* · 1.2
C[C@@H]1CN([C@@H](C)CO)C(=O)c2cc(NC(=O)Nc3ccc4c(c3)OCO4)ccc2O[C@@H](C)CCCCO[C@H]1CN(C)C(=O)C1CCCCC1 -48.4 96.3 -4.4
COc1ccc(NC(=O)Nc2ccc3c(c2)C(=O)N([C@H](C)CO)C[C@H](C)[C@H](CN(C)Cc2ccc(C(=O)Nc4ccccc4N)cc2)O3)cc1 -79.5 · 1.9
COc1ccccc1CNC(=O)C[C@@H]1C[C@@H]2c3cc(NC(=O)CN(C)C)ccc3O[C@@H]2[C@H](CO)O1 6.8 58.6 ·
COc1ccc(S(=O)(=O)N(C)C[C@H]2OCCCC[C@@H](C)Oc3ccc(NC(=O)Nc4ccc(C(F)(F)F)cc4)cc3C(=O)N([C@@H](C)CO)C[C@H]2C)cc1 -84.6* 89.4 -2.9
Cc1noc(C)c1NC(=O)Nc1ccc2c(c1)C(=O)N([C@@H](C)CO)C[C@@H](C)[C@@H](CN(C)S(=O)(=O)c1ccc(Cl)cc1)OCCCC[C@@H](C)O2 -68.8 72.0 ·
C[C@@H]1CN([C@@H](C)CO)C(=O)Cc2cc(NC(=O)Nc3ccccc3)ccc2O[C@H]1CN(C)CC1CC1 -86.7* -21.4 1.4
C[C@H](CO)N1C[C@H](C)[C@H](CN(C)Cc2ccc(C(=O)Nc3ccccc3N)cc2)Oc2ccc(N(C)C)cc2CC1=O -76.9 71.9 -6.1
Cc1noc(C)c1NC(=O)Nc1ccc2c(c1)C(=O)N([C@H](C)CO)C[C@@H](C)[C@@H](CN(C)S(C)(=O)=O)O2 -91.6* 94.3 ·
Cc1noc(C)c1NC(=O)Nc1ccc2c(c1)C(=O)N([C@H](C)CO)C[C@H](C)[C@H](CN(C)C(=O)Nc1ccccc1)OCCCC[C@@H](C)O2 35.5 -26.7 -6.7
COc1ccc(NC(=O)N(C)C[C@H]2Oc3ncc(-c4ccc(C#N)cc4)cc3C(=O)N([C@@H](C)CO)C[C@@H]2C)cc1 -12.3 · 0.5
O=S(=O)(c1ccc(F)cc1)N1CCCCN2[C@@H](CO)[C@@H](c3ccc(C#CC4CC4)cc3)[C@@H]2C1 -70.3 85.6 45.9
C[C@@H](O)C#Cc1ccc([C@H]2[C@H](CO)N3CCCCN(S(=O)(=O)Cc4ccccc4)C[C@@H]23)cc1 -21.9 67.4 -7.3
C[C@H](CO)N1C[C@H](C)[C@@H](CN(C)Cc2ccccc2)Oc2ccc(NC(=O)Nc3ccc(F)cc3)cc2CC1=O -88.3* 75.8 -0.5
CCCNC(=O)N1[C@H](C#N)[C@H](c2ccc(-c3ccccc3F)cc2)[C@H]1CO -87.5* 67.1 11.8
C[C@H](CO)N1C[C@H](C)[C@H](CN(C)S(=O)(=O)c2ccc(Cl)cc2)OCCCC[C@H](C)Oc2ccc(NC(=O)CCCN(C)C)cc2C1=O -55.3 19.8 0.4
Cc1ccc(S(=O)(=O)Nc2ccc3c(c2)C(=O)N([C@H](C)CO)C[C@@H](C)[C@H](CN(C)C(=O)Nc2cccc4ccccc24)OCCCC[C@@H](C)O3)cc1 -67.2 82.9 -3.5
C[C@H](O)C#Cc1ccc([C@@H]2[C@@H](CO)N3CCCCN(S(=O)(=O)Cc4ccccc4)C[C@@H]23)cc1 -40.4 53.8 -4.4
C[C@@H]1CN([C@H](C)CO)C(=O)c2cc(C#Cc3ccccc3F)cnc2O[C@H]1CN(C)C(=O)C1CCC1 -58.8 94.8 -0.1
Cc1ccccc1-c1ccccc1[C@H]1[C@@H](C#N)N(C(=O)c2ccccc2)[C@@H]1CO -92.9* · 4.0
COCC#Cc1ccc2c(c1)O[C@H](CN(C)S(=O)(=O)c1ccc(OC)cc1)[C@H](C)CN([C@H](C)CO)S2(=O)=O -39.0 · -7.4
CCC(=O)Nc1ccc2c(c1)OC[C@@H](C)N(Cc1ccccc1OC)C[C@H](C)[C@@H](OC)CN(C)C2=O -47.9 91.1 ·
O=C(C1CCC1)N1CCCCN2[C@H](CO)[C@@H](c3ccc(C#CC4CCCC4)cc3)[C@@H]2C1 13.4 94.5 22.8
C[C@H]1CN([C@@H](C)CO)C(=O)c2cc(N(C)C)ccc2O[C@@H]1CN(C)Cc1ccc(C(=O)Nc2ccccc2N)cc1 -69.6 41.3 -3.8
SMILES Pf_Dd2_growth Tcruzi_prolif C_diff_HTS
CCCC#Cc1cnc2c(c1)C(=O)N([C@@H](C)CO)C[C@@H](C)[C@H](CN(C)S(=O)(=O)c1cccc(OC)c1)O2 -47.8 88.5 0.1
COc1ccc(CN(C)C[C@H]2Oc3c(NC(=O)Nc4c(C)noc4C)cccc3C(=O)N([C@H](C)CO)C[C@H]2C)cc1 -9.6 -2.2 -1.7
CNC[C@@H]1Oc2ccc(NC(=O)C3CCCCC3)cc2C(=O)N([C@@H](C)CO)C[C@@H]1C 36.4 14.6 -1.7
CCCN(C)C[C@H]1Oc2cc(C#CC3CCCC3)ccc2S(=O)(=O)N([C@H](C)CO)C[C@H]1C -83.6* 75.2 6.3
COc1ccc(S(=O)(=O)Nc2ccc3c(c2)C(=O)N([C@H](C)CO)C[C@@H](C)[C@H](CN(C)S(=O)(=O)c2ccc(C)cc2)OCCCC[C@@H](C)O3)cc1 -61.4 · ·
Cc1ccc(S(=O)(=O)N(C)C[C@H]2OCCCC[C@H](C)Oc3ccc(NC(=O)Nc4cccc5ccccc45)cc3C(=O)N([C@@H](C)CO)C[C@H]2C)cc1 -82.0* · 2.9
CCCNC(=O)N1[C@H](C#N)[C@H](c2ccc(C#Cc3ccc(F)cc3)cc2)[C@H]1CO -86.4* 93.0 -2.8
Cc1noc(C)c1NC(=O)N(C)C[C@H]1Oc2ccc(NC(=O)c3ccncc3)cc2C(=O)N([C@@H](C)CO)C[C@@H]1C 9.7 69.0 -0.9
Cc1ccc(S(=O)(=O)N(C)C[C@H]2OCCCC[C@H](C)Oc3ccc(NC(=O)C4CCCCC4)cc3C(=O)N([C@@H](C)CO)C[C@@H]2C)cc1 -82.2* 25.7 ·
C[C@@H]1CN([C@@H](C)CO)C(=O)c2cc(NC(=O)Nc3ccccc3)ccc2O[C@@H](C)CCCCO[C@@H]1CN(C)C(=O)Nc1cccc2ccccc12 -84.4* 23.8 3.7
C[C@@H](O)C#Cc1ccc([C@H]2[C@@H](CO)N3CCCCN(S(=O)(=O)Cc4ccccc4)C[C@@H]23)cc1 -61.1 57.5 3.3
C[C@@H]1CCCCO[C@@H](CN(C)CC2CCCCC2)[C@H](C)CN([C@H](C)CO)C(=O)c2cc(NC(=O)Nc3ccc4c(c3)OCO4)ccc2O1 -81.0* 79.1 3.3
O=C(C1CCCCC1)N1CC(=O)N2[C@H](CO)[C@@H](c3ccc(C#CCc4ccccc4)cc3)[C@@H]2C1 -83.4* · -4.5
O=C(N[C@H]1CC[C@H](CCn2cc(Cc3ccccc3)nn2)O[C@H]1CO)c1ccccn1 -6.3 -19.2 -2.4
COc1ccc(S(=O)(=O)N2CCC3(CC2)CN(C(=O)CN(C)C)[C@@H](CO)c2c3c3ccc(OC)cc3n2C)cc1 -88.3* · -3.8
COc1ccc(NC(=O)Nc2cccc3c2O[C@H](CN(C)Cc2ccc(C(=O)Nc4ccccc4N)cc2)[C@H](C)CN([C@@H](C)CO)C3=O)cc1 -93.5* · 22.5
Cc1ccccc1S(=O)(=O)N1CC[C@H]2[C@H](CO)Nc3ccc(-c4ccccc4)cc3[C@H]21 16.6 93.0 66.0
C[C@H](CO)N1C[C@H](C)[C@@H](CN(C)C(=O)NC2CCCCC2)Oc2cc(C#Cc3cccc(F)c3)ccc2S1(=O)=O 1.0 · ·
CC(C)C#Cc1ccc2c(c1)O[C@H](CN(C)CC1CC1)[C@H](C)CN([C@@H](C)CO)S2(=O)=O -37.7 50.5 ·

Compound activity (PubChem)
